Measurements from PubChem BioAssay (EPA / NIEHS).
Activity calls are given as the source filed them. Rule for the calls: active = hit-call score of the fitted dose curve at least 0.9, where 1 is the maximum; inactive = score below 0.9.

What was measured:
[1] = target: Transcription factor E2F1 (Homo sapiens) (UniProt Q01094); experiment: ATG_E2F_CIS: Attagene CIS-FACTORIAL HepG2 Assay for human E2F Transcription Factor 1 (AID 2282935); conditions: HepG2 Attagene cis-reporter, E2F reporter RNA transcripts; actives raise or lower the signal
Chain of Transcription factor E2F1 (Homo sapiens) (Q01094 whole entry, looked up): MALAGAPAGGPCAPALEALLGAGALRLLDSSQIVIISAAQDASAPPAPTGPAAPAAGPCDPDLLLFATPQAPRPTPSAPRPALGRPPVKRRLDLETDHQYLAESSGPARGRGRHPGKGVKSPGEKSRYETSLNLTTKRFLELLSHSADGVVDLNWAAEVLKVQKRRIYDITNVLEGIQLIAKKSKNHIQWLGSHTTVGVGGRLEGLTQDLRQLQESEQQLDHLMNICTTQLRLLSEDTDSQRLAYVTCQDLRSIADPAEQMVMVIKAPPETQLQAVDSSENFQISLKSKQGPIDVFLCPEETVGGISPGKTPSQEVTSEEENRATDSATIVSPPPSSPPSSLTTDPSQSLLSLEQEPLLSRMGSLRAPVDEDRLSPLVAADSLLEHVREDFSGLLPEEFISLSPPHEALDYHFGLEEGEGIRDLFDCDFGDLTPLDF
Outline: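 Cis-element reporter mRNA induction in transiently transfected HepG2, 24 h exposure. Activity fitted in both directions relative to DMSO negative control.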

[2] = ATG_M_61_CIS: Attagene CIS-FACTORIAL HepG2 Assay for M61 Transcription Factor (Internal Marker) (AID 2282937); conditions: HepG2 Attagene CIS-FACTORIAL M61 internal marker reporter; actives raise or lower the signal
Outline: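 This endpoint serves as an internal background control within a multiplexed HepG2 cis-reporter panel. Cells are exposed for 24 h; reporter mRNA is amplified, fluorescently labelled and sized by capillary electrophoresis, with DMSO as negative control.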

[3] = ATG_EGR_CIS: Attagene CIS-FACTORIAL HepG2 Assay for human Early Growth Response 1 (EGR1) (AID 2282938); conditions: HepG2 Attagene CIS-FACTORIAL EGR reporter mRNA; actives raise or lower the signal
Outline: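 HepG2, transient MRTU transfection (cis promoters), 24 h compound. RNA → RT (oligo-dT) → PCR → 6-FAM labelling → HpaI cut → CE fluorescence. Bidirectional fit, DMSO baseline.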

[4] = ATG_M_19_CIS: Attagene CIS-FACTORIAL HepG2 Assay for M19 Transcription Factor (Internal Marker) (AID 2282939); conditions: HepG2 Attagene CIS-FACTORIAL M19 internal marker reporter; actives raise or lower the signal
Outline: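 HepG2, MRTU transient transfection, 24 h dosing. Total RNA → RT-PCR → 6-FAM primer extension → HpaI digest → CE fluorescence. Bidirectional curve fit, DMSO negative control.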

[5] = ATG_ERE_CIS: Attagene CIS-FACTORIAL HepG2 Assay for Estrogen Response Element (ERE) (AID 2282940); conditions: HepG2 ERE cis-reporter, Attagene RNA transcript; actives raise or lower the signal
Outline: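 After a 24 h chemical treatment, RNA from reporter-transfected HepG2 cells is reverse-transcribed, PCR-amplified and fluorescently labelled. Fragments separated by capillary electrophoresis give reporter signal; DMSO serves as negative control.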

[6] = ATG_Ets_CIS: Attagene CIS-FACTORIAL HepG2 Assay for human Erythroblast Transformation Specific (ETS) (AID 2282941); conditions: HepG2 ETS cis-reporter transcription, actives raise or lower the signal
Outline: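 Steps: transfect HepG2 with multiple reporter units; treat compound 24 h; isolate RNA, DNase-treat, reverse-transcribe; PCR-amplify, label with 6-FAM, digest with HpaI; separate by capillary electrophoresis. Activity fitted both directions versus DMSO.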

[7] = target: Hepatocyte nuclear factor 3-beta (Homo sapiens) (UniProt Q9Y261); experiment: ATG_FoxA2_CIS: Attagene CIS-FACTORIAL HepG2 Assay for human Forkhead box A2 (FOXA2) (AID 2282942); conditions: HepG2 cis-reporter transcription factor activity, 24 h; actives raise or lower the signal
Chain of Hepatocyte nuclear factor 3-beta (Homo sapiens) (Q9Y261 whole entry, looked up): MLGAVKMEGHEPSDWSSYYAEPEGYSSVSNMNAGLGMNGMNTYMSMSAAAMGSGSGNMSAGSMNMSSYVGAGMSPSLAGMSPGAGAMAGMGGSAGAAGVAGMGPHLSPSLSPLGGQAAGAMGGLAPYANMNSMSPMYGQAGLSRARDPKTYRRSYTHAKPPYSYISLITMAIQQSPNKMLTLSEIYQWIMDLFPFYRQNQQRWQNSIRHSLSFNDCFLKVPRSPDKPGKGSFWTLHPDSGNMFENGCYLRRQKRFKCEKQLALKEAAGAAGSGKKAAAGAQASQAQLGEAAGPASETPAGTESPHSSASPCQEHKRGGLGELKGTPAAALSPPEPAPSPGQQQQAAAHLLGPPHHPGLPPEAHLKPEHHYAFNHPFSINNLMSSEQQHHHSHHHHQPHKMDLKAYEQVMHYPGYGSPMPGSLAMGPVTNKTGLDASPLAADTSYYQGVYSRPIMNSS
Outline: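 Cells: HepG2, transient multiplex reporter transfection. Exposure 24 h. Detection: reporter-specific RT-PCR, fluorescent labelling, restriction digest, capillary electrophoresis. Analysis: bidirectional curve fit, DMSO as negative control.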

[8] = ATG_FoxO_CIS: Attagene CIS-FACTORIAL HepG2 Assay for human Forkhead box O (FoxO) (AID 2282943); conditions: HepG2 Attagene cis-reporter, FoxO element, mRNA; actives raise or lower the signal
Outline: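 Human hepatoma HepG2 cells carry transiently introduced reporter transcription units controlled by cis promoter elements. Chemical treatment lasted 24 h, and mRNA signal was compared with DMSO.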

[9] = ATG_GATA_CIS: Attagene CIS-FACTORIAL HepG2 Assay for human GATA Binding Protein (AID 2282944); conditions: HepG2 GATA cis-element reporter, Attagene multiplex mRNA; actives raise or lower the signal
Outline: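 Cells: HepG2, transiently transfected with cis-regulated reporter transcription units. Exposure: 24 h. Detection: RT-PCR plus capillary electrophoresis of FAM-labeled fragments. Analysis: bidirectional, DMSO as baseline.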

[10] = ATG_E_Box_CIS: Attagene CIS-FACTORIAL HepG2 Assay for human Enhancer Box (E-box) (AID 2282936); conditions: HepG2 E-box cis-reporter transcription, actives raise or lower the signal
Outline: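 Cells: HepG2 (human liver), transient MRTU transfection. Exposure 24 h. RNA → oligo(dT) RT → PCR → 6-FAM label → HpaI → CE. Activity fitted both directions relative to DMSO.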

Measured: AC50

COC(=O)C(C)Oc1ccc(Oc2ncc(C(F)(F)F)cc2Cl)cc1 (centres undefined)
active: [3] 76.1 µM
not listed: [10]
inactive: all other assays above

OC[C@@H](O)[C@H](O)[C@@H](O)[C@@H](O)CO
active: [5] 30.1 µM
not listed: [10]
inactive: all other assays above

O=S(=O)(O)CCCN1CCOCC1
not listed: [3] | [5] | [10]
inactive: all other assays above

O=Cc1ccccc1O
active: [5] 25.2 µM
not listed: [3] | [7] | [10]
inactive: all other assays above

CCCO[Si](OCCC)(OCCC)OCCC
active: [1] 100 µM
not listed: [3] | [10]
inactive: all other assays above

COc1ccc(C(C)=O)cc1
not listed: [3] | [10]
inactive: all other assays above

CC1=CCC(C(C)(C)O)CC1 (centres undefined)
not listed: [10]
inactive: all other assays above

CCCCCCCOC(C)=O
active: [5] 3.71 µM
not listed: [1]
inactive: all other assays above

COc1ccc(N)c(C)c1
active: [5] 25.5 µM
not listed: [10]
inactive: all other assays above

CCC(=O)OC(C)(C)C1CC=C(C)CC1 (centres undefined)
active: [5] 100 µM
not listed: [1]
inactive: all other assays above

CCCCN(CCO)CCO
not listed: [1]
inactive: all other assays above

CCC(C)(CCCC(C)C)OC(C)=O (centres undefined)
not listed: [5] | [10]
inactive: all other assays above

CCCCCC1CCC(=O)O1 (centres undefined)
not listed: [4] | [5] | [10]
inactive: all other assays above

CC(=O)c1ccc2ccccc2c1
not listed: [4] | [10]
inactive: all other assays above

CC(=O)CCc1ccc(O)cc1
not listed: [4] | [10]
inactive: all other assays above

CCCC1CCOC(C)S1 (centres undefined)
not listed: [10]
inactive: all other assays above

O=C(C=Cc1ccccc1)OCCCc1ccccc1
active: [5] 29.7 µM
not listed: [10]
inactive: all other assays above

CC1=CC(C)C(C=O)C(C)C1 (centres undefined) (tested in a mixture with another compound)
not listed: [5] | [10]
inactive: all other assays above

C[C@]12CC[C@@H]3c4ccc(O)cc4CC[C@H]3[C@@H]1CC[C@@H]2O
not listed: [5] | [10]
inactive: all other assays above

CC(=O)OC/C=C(C)/C=C/C=C(C)/C=C/C1=C(C)CCCC1(C)C
active: [3] 122 µM
not listed: [1]
inactive: all other assays above

C1=COCCC1
not listed: [3] | [10]
inactive: all other assays above

CCCCOC(=O)C(C)OC(=O)CCC (centres undefined)
not listed: [10]
inactive: all other assays above

O=C1CCC(=O)N1
not listed: [4] | [10]
inactive: all other assays above

C=C(C)C(=O)OCCC(C)OC(=O)C(=C)C (centres undefined)
not listed: [5] | [10]
inactive: all other assays above

CCC(C)(C)C1CCC(OC)CC1 (centres undefined)
not listed: [1]
inactive: all other assays above

O=C1CCCCCCCCCCCC(=O)OCCO1
inactive: [1] | [2] | [6] | [7] | [8] | [9]

CC(C)N1C(=O)c2ccccc2C1=O
active: [5] 74.7 µM
not listed: [10]
inactive: all other assays above

CCCC[N+](C)(CCCC)CCCC
not listed: [3] | [10]
inactive: all other assays above

c1ccc(OCCOc2ccccc2)cc1
not listed: [1] | [4]
inactive: all other assays above

CCCCOCCOC(=O)c1ccccc1C(=O)OCCOCCCC
not listed: [1]
inactive: all other assays above
